Assay outcomes: PubChem, ICCB-Longwood Screening Facility, Harvard Medical School
MenB inh: M. tuberculosis MenB inhibitors, primary screen, biochemical, absorbance; 1,4-dihydroxy-2-naphthoyl-CoA synthase (Mycobacterium tuberculosis (strain ATCC 25618 / …; MenB enzyme assay, absorbance read-out; inhibition, % (test concentration not listed); 100,000 compounds, 0.43% hits; AID 540299, 2011; in the data active = inhibition above about 21%, passing the limit was not always enough
Target sequence (P9WNP5 whole entry, looked up): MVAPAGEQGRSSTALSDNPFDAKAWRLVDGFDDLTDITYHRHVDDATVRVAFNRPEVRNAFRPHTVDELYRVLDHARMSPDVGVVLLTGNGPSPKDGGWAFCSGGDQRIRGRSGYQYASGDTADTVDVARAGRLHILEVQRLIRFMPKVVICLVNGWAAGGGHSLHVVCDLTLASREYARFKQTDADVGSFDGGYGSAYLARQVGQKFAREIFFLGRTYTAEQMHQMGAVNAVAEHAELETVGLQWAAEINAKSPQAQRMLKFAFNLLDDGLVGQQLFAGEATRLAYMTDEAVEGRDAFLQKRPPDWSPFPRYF
Mtb MbtI inh: MbtI salicylate synthase inhibitors, primary screen, biochemical, fluorescence intensity | P9WFX0 | purified MbtI enzyme, fluorescence intensity read-out | inhibition, % (concentration not given with the values) | 100,000 compounds, 0.89% hits; in the data active = inhibition mostly above about 56%, no sharp cut-off; inactive = mostly below about 77%
PV pol inh: poliovirus RdRp elongation inhibitors, primary screen, biochemical, fluorescence polarization, total intensity; Genome polyprotein (Poliovirus type 1 (strain Mahoney)), P03300; % elongation, % (compound at 16.7 µg/mL); poliovirus polymerase elongation; hits give low values; 150,000 compounds, 0.66% hits; in the data active = % elongation below about 90%
* hit, by the source's call; i = inactive; / = no result given. An excerpt weighted towards active compounds, which were near 1.5% of everything screened.

SMILES	MenB inh	Mtb MbtI inh	PV pol inh
O=C1CCC2(C(=O)OCc3c(Cl)cccc3Cl)N1c1ccccc1C(=O)N2C1CC1 (stereo unspecified)	-19	-8	108
CCN1C(=O)C(=Cc2ccc(-c3ccccc3F)o2)C(=O)N(CC)C1=S	15	16	103
CC(Oc1ccccc1)C(=O)Nc1c(C(=O)N2CCCC2)oc2ccccc12 (stereo unspecified)	-22	2	100
Cc1cc(C)c(C#N)c(Cl)n1	-32	-2	101
OC(COc1ccc2cc(Br)ccc2c1)Cn1cccn1 (stereo unspecified)	28*	/	103
COC(=O)C1=C(C)NC(=O)C1(NS(=O)(=O)c1ccc(C)cc1)C(F)(F)F (stereo unspecified)	3	-2	99
COC(=O)C(C)N(C#N)c1nc(C)cc(C)n1 (stereo unspecified)	/	-6	/
Cn1nc(C(=O)N2CCCCC2)c2c1-c1ccccc1SC2	0	87*	101
CCOC(=O)c1cc(-c2ccco2)nc2c1c(C)nn2-c1ccccc1	-24	6	113
O=C(Cc1ccc2c(c1)OCCO2)NCc1ccco1	7	28	/
CN(c1ccc(-c2csc(-c3cccs3)n2)cc1)S(C)(=O)=O	-18	39	88*
Nc1cc(=O)[nH]c2n[nH]c(=S)n12	33*	100*	101
CCCN1C(=O)/C(=N\OCC(=O)N2CCC(C)CC2)c2ccccc21	-30	0	103
COC(=O)c1nnn(CC(=O)Nc2ccccc2)c1N	/	-20	/
CC(C)n1c(CN(C)Cc2ccccc2)nc2ccccc21	5	-3	98
NC(=O)c1nc2n(c1N)CCCC2	3	0	100
CCc1ccc(NC(=O)/C=C/c2ccco2)cc1	6	15	98
O=C(O)CCc1nc2c3c4c(sc3ncn2n1)CCCC4	-2	1	99
S=C(c1c[nH]c2ccccc12)N1CCCC1	-30	-2	102
CN(C)C(=O)CSc1nc2cc(S(=O)(=O)N3CCOCC3)ccc2o1	-11	87*	81*
O=C(CN1C(=O)c2ccccc2C1=O)c1ccc(Cl)cc1	13	15	6.0*
O=C(O)C1C2C=CC(C2)C1C(=O)Nc1cccc(Br)c1 (stereo unspecified)	26*	-3	97
N/C(CN1CCSCC1)=N\OC(=O)c1ccccc1F	1	-10	102
O=C(Cn1cc(SCc2ccc(C(F)(F)F)cc2)c2ccccc21)N1CCCCCC1	/	/	115
O=C(O)CCC(=O)c1ccc(I)cc1	/	4	101
SMILES	MenB inh	Mtb MbtI inh	PV pol inh
FC1(F)C2CC3CC(C2)CC1C3	-16	10	97
O=C(NCc1ccccc1)c1ccc2c(=O)n3nc(Nc4ccccc4)sc3nc2c1	7	38	98
Cc1cc(O)c(C=O)c2c1C(=O)Oc1c(C)c(O)c3c(c1O2)C(O)OC3=O (stereo unspecified)	7	-33	66*
Cc1cc(Cl)ccc1OCC(=O)NCCOc1nc(N(C)C)nc(N2CCOCC2)n1	19	3	102
COC(=O)c1cc(N2C(=O)C3C4C=CC(C)(O4)C3C2=O)ccc1Cl (stereo unspecified)	-7	81*	104
CCC(c1nnc(SCC(=O)NCC(C)C)o1)N(C)C (stereo unspecified)	-7	-3	104
C/C1=C\C(O)C(C(C)C)C(O)C/C(C)=C/CC1 (stereo unspecified)	-27	/	106
C1CNCC(CN2CCCC2)C1 (stereo unspecified)	46*	-2	103
CCCN1CCN(C(=O)c2c(C)nn(Cc3ccc(C)cc3)c2Cl)CC1	-31	-6	103
CCc1ccc(C(=O)Nc2nncs2)cc1	13	9	100
CCC(=O)N(c1nnc(SCc2csc(N(C(C)=O)c3ccccc3)n2)s1)C1CC1	14	-3	103
O=C(CSc1nnc(-c2ccoc2)c(-c2ccoc2)n1)c1ccc(N2CCCC2=O)cc1	25	21	97
S=c1[nH]nc(CCn2c3ccccc3c3ccccc32)n1-c1ccccc1	-43	122	103
COc1ccc(OC)c(S(=O)(=O)c2ccc(C)cc2)c1	4	5	104
CCCCS(=O)(=O)CC(O)CSc1nc(-c2ccc(C)cc2)cc(-c2ccccc2)c1C#N (stereo unspecified)	/	/	81*
CC(c1ccccc1)n1c(SCC(=O)N(C)C)nc2ccccc2c1=O (stereo unspecified)	-18	-4	105
Cn1c(=O)c2c(nc(SCSc3nc4c(c(=O)n(C)c(=O)n4C)n3C)n2C)n(C)c1=O	-13	/	102
NS(=O)(=O)c1ccc(CCn2c(=S)[nH]c3ccccc3c2=O)cc1	3	7	100
CN(C)S(=O)(=O)c1ccc(C(=O)Oc2cc(Cl)c[nH]c2=O)cc1	-19	-9	92
CN(C)c1ccc(/C=C2\C(=O)N(c3ccccc3)N=C2C(=O)O)cc1	-243	-49	99
COCCNCc1ccccc1	-3	-5	110
Cc1ccc(O)c(C(=O)c2cnn3c(N)nnc3c2)c1	-3	-5	64*
N#Cc1ccc(CSC2=Nc3ccccc3CS2)cc1	-31	1	104
O=C(Sc1ccc(C(F)(F)F)cn1)c1csc(C2COc3ccccc3O2)n1 (stereo unspecified)	-12	71*	102
N=C1/C(=C2\NC(c3ccc(Br)cc3)=CS2)CC(=O)N1C1CC1	-31	91*	113
SMILES	MenB inh	Mtb MbtI inh	PV pol inh
N#Cc1c2c(c(-c3ccccc3)[nH]c1=S)CCCC2	-22	51*	101
CC(C)(C)c1ccc(-c2nnc(-c3ccc(N4CCOCC4)cc3)o2)cc1	35*	i	101
O=C1Nc2ccccc2C1c1nc2ccccc2[nH]c1=O (stereo unspecified)	/	4	105
CC(=O)Oc1ccc(OC(C)=O)c(C2=C3C(=O)N(CCc4c[nH]c5ccccc45)CC(=O)N3CCC2)c1	12	100*	104
CSc1cccc(N2CC(C(=O)N3CCN(S(=O)(=O)Cc4ccccc4)CC3)CC2=O)c1 (stereo unspecified)	-8	-6	101
Cc1ccc(C)c(C(=O)CSc2nnc(-c3cccs3)n2CC2CCCO2)c1 (stereo unspecified)	-15	5	104
COc1ccccc1OC(=O)/C=C/c1ccc(I)o1	-20	-3	104
O=S(=O)(c1ccc2ccccc2c1)N1CCN(Cn2[nH]c(-c3cccs3)nc2=S)CC1	-20	89	102
C=CCN1C(=O)C(CC(=O)Nc2ccc(Cl)cc2)SC1=Nc1ccc(O)cc1 (stereo unspecified)	11	7	103
Cc1cccc(N2Cc3cccc(C(=O)O)c3C2=O)c1	5	5	102
Cc1ccc(-n2c(C)cc(P(=S)(N3CCOCC3)N3CCOCC3)c2C)c(C)c1	-133	69*	92
Cc1nn(Cc2ccc(C(=O)Sc3ccc(C(F)(F)F)cn3)o2)c(C)c1Br	9	86*	104
Cc1ccc(CCNC(=O)c2cnc3c(-c4ccc(F)cc4)c(C)nn3c2C)cc1	/	/	76*
COCc1cc(C)nc(SCC(N)=O)c1C#N	1	-8	99
COC(=O)c1cc(=O)[nH]c(=S)[nH]1	-29	88*	81*
Cc1cccc(N2CCN(C(=O)C3=NNC(=O)CC3)CC2)c1C	2	-2	94
O=C(COc1ccc(S(=O)(=O)NCc2ccccc2)cc1)N1CCCC1	-41	-12	106
CC(=O)Nc1ccc(S(=O)(=O)N(C)CC(=O)NC2CCCc3ccccc32)cc1 (stereo unspecified)	-5	-16	101
CCOC(=O)c1c(NC(=O)c2ccc(S(=O)(=O)N3CCCC(C)C3)cc2)sc2c1CC(C)(C)NC2(C)C (stereo unspecified)	/	/	102
COCc1nnc(NC(=O)c2cc(OC)c(OC)c(OC)c2)s1	/	/	103
Cc1ccc(N(CC(=O)Nc2ccccc2C(=O)NCc2ccco2)S(C)(=O)=O)cc1Cl	-14	1	21*
CN(Cc1ccccc1)C(=O)Cn1ncc2c([nH]c3ccccc32)c1=O	5	23	102
COc1ccc(N2CC(NS(C)(=O)=O)CC2=O)cc1 (stereo unspecified)	-26	-7	100
